Only some compounds are listed: those with a hit (about 5.1% of all), similar ones and a draw of the others.
Tau ThT inhib = tau fibrillization inhibition (ThT binding); P10636; recombinant tau K18 P301L, heparin-induced fibrillization, ThT fluorescence; Potency, µM (top dose mostly 57.4 µM), without a hit: at the highest dose activity, negative = inhibition, hits mostly inhibitors; 270,000 compounds, 2.1% hits; AID 1460; also: potency is read from the fitted curve at half-maximal effect; nearly all actives have a fitted effect of over 55% in size
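Recombinant human tau K18 fragment […] carrying P301L, 15 uM unlabeled plus 0.24 uM Alexa 594-labeled, was fibrillized with 20 uM heparin in 100 mM sodium acetate pH 7 for 6 hr at 37 C; 30 uM ThT fluorescence read after 1 hr.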
KDM4E inh = inhibitors of human JMJD2E histone demethylase; B2RXH2; JMJD2E catalytic domain, FDH-coupled NADH fluorescence (FDH is formaldehyde dehydrogenase); Potency, µM (top dose mostly 57.1 µM), without a hit: at the highest dose activity change, negative = inhibition, usual class: inhibitors; 230,000 compounds, 1.6% hits; active = well fitted inhibition curve with a large enough effect, not every such curve was filed as active; inconclusive = small, poorly fitted or top-dose-only effect, or another doubt; inactive = no such curve, though single readings can be large or run the other way;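 also: potency is read from the fitted curve at half-maximal effect; 0% = wells with enzyme and -100% = buffer wells without enzyme; nearly all actives have a fitted effect of over 50% in size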
Target sequence (B2RXH2 1-337 limits assumed): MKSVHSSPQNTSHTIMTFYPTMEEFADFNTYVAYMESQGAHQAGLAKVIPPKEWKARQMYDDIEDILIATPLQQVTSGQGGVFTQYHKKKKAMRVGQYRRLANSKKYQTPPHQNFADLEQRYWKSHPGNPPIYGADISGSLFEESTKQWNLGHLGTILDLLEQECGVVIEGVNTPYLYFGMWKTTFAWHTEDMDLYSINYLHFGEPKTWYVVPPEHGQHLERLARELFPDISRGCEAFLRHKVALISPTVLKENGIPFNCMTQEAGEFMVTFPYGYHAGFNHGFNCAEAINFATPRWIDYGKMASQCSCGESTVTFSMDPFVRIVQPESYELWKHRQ
NPSR antagonist = antagonists of human neuropeptide S receptor cAMP signaling. Q6W5P4. CHO-NPSR cells, cAMP TR-FRET, antagonist mode. Potency, µM (titrated, usually from 38.3 µM), for inactives: at the top dose activity change, negative = inhibition, actives largely listed as inhibitors. 220,000 compounds, 1% hits; also: potency is read from the fitted curve at half-maximal effect; nearly all actives have a fitted effect of over 50% in size
Target sequence (Q6W5P4 whole entry, looked up): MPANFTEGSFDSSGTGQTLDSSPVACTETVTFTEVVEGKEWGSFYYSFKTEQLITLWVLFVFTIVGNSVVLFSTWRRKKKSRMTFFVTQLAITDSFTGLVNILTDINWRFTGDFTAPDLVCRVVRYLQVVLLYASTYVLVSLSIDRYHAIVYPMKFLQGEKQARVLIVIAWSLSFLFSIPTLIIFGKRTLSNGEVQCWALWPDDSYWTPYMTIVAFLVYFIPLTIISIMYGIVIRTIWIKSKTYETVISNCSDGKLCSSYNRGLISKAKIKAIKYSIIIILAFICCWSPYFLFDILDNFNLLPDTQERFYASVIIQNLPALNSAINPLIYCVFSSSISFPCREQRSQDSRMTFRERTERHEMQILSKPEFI
Tau fluor counter = counter-screen for tau fibril formation inhibitors | 280,000 compounds, 0.93% hits | Potency, µM (doses to about 57.7 µM), inactives show top-dose activity change, negative = decrease | AID 1463 | tau K18 P301L Alexa594 fluorescence, heparin fibrillization; also: potency is read from the fitted curve at half-maximal effect; nearly all actives have a fitted effect of over 55% in size
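Human tau K18 P301L (15 uM unlabeled, 0.24 uM Alexa 594-labeled) in 100 mM sodium acetate pH 7 with 20 uM heparin, 6 hr at 37 C. ThT 30 uM added, 1 hr ambient; Alexa 594 FP and total fluorescence read at 555/632 nm.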
Tau fibril FP = tau fibrillization inhibition (FP) | P10636 | K18 P301L tau heparin fibrillization, Alexa594 FP, 6 h | Potency, µM (doses to about 57.7 µM), for the others: at the top dose activity, negative = inhibition, usual class: inhibitors | 280,000 compounds, 0.39% hits; also: potency is read from the fitted curve at half-maximal effect; nearly all actives have a fitted effect of over 55% in size
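Heparin (20 uM) drove fibril formation of recombinant tau K18 P301L, 15 uM unlabeled with 0.24 uM Alexa 594 label, for 6 hr at 37 C in 100 mM sodium acetate pH 7. Fluorescence polarization (555/632 nm) read 1 hr after 30 uM ThT.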
PNC assembly inh = perinucleolar compartment assembly inhibition; PC3M PTB-GFP, PNC prevalence imaging, 16 h; active compounds read low; activity change (PNC), negative = inhibition, % at 10 µM; 140,000 compounds, 3.1% hits;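 active = readout at or below -70, meaning at least 70% loss of cells showing the perinucleolar compartment, a nuclear body marking cancer cells; inconclusive = readout between -30 and a set limit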;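 also: plate controls were DMSO wells for no effect and camptothecin positive control wells for full effect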
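Read-out is percentage of cells bearing a perinucleolar compartment, from automated 20x imaging of fixed, Hoechst-stained PC3M PTB-GFP cells. Cells were seeded 4 h, then exposed 16 h to compound (23 nl of library stock) in duplicate plates.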
An asterisk follows results filed as active; ? = inconclusive; . = no result given; [ ] = dose if it differs, or a comment. Unless noted, calls follow the shape of the dose curve; as a rule, active = well fitted curve in the direction sought with a large enough effect; inconclusive = small, poorly fitted or top-dose-only effect, or another doubt; inactive = no such curve, though single readings can be large; an effect the other way counts as inactive or inconclusive. Unless noted, % is scaled to controls: 0 for no effect and ±100 for the full control effect.

SMILES	Tau ThT inhib	KDM4E inh	NPSR antagonist	Tau fluor counter	Tau fibril FP	PNC assembly inh
Cc1ccc(-c2cc3nc(C)cc(NCc4ccco4)n3n2)cc1	?	?	?	-17%	?	-104*
N#Cc1cccc(NC(=O)COC(=O)c2ccccc2Sc2ccccc2C#N)c1	14%	7%	?	?	16µM*	?
CN1/C(=C/c2cc[n+](C)c3ccccc23)C=Cc2ccccc21	7.1µM*	11µM*	?	-30%	?	.
COc1ccccc1N1CCN(C(=O)C2CCN(S(=O)(=O)c3cn(C)cn3)CC2)CC1	4%	.	.	2%	-1%	.
COc1ccc(C2CC(=O)c3cc(-c4nc(-c5cccc([N+](=O)[O-])c5)cs4)c(=O)n(-c4ccc(C)c(C)c4)c3C2)cc1 (stereo not given)	-1%	.	.	?	-4%	.
Cc1oc(-c2cccc(Br)c2)nc1Cn1c(=O)cc(-c2ccccc2)c2c(C)nn(C)c21	-10%	.	.	5%	-5%	.
COc1ccc(NC(=O)c2ccc(COCC(F)(F)F)cc2)cc1OC	?	-3%	2%	-21%	4%	3
CN(C)c1ccc(-c2nc(NCc3cccnc3)c3ccccc3n2)cc1	14µM*	?	.	18µM*[quencher]	-10%	.
Cc1noc(C)c1C(=O)N1CCN(Cc2ccccc2)CC1	-9%	1%	-4%[46.1 µM]	-6%	8%	-9
CCOC(=O)c1cc(C)[nH]c(=S)c1C#N	?	18µM*	-3%[46.1 µM]	-7%	-2%	40
COc1ccc(CNC(=O)/C=C/c2ccccc2[N+](=O)[O-])cc1	-9%	3%	-14%	-11%	0%	.
O=Cc1ccccc1-n1cccn1	-2%	-2%	6%	-2%	-10%	.
COc1ccc(OC)c(/C=N/NC(=O)c2ccc(=O)[nH]n2)c1	-4%	4%	-7%	7%	-8%	.
CCOCN(C(=O)CSc1nc2ccccc2[nH]1)c1c(C)cccc1CC	-8%	.	.	-13%	-2%	.
CCc1ccccc1NS(=O)(=O)c1ccc2[nH]cc(C(=O)NCC3CCCO3)c(=O)c2c1 (stereo not given)	-5%	?	-27%	?	?	.
Nc1c(C(=O)Nc2ccc(F)cc2)sc2nc(-c3ccco3)ccc12	6.3µM*	?	10%[46.1 µM]	?	2%	3
O=C(CSc1ccccc1)N/N=C/c1ccccc1O	1%	?	1%	-15%	-5%	.
CCc1ccc(S(=O)(=O)c2c(C(=O)c3ccccc3)cnc3ccc(CC)cc23)cc1	-12%	.	.	-12%	-11%	.
O=C(N/N=C/c1c(Cl)cccc1Cl)c1ccccc1F	-3%	-4%	8%	-3%	-2%	-84*
O=C(CCN1C(=O)CSC1=O)Nc1ccc(Br)cc1	5%	3%	0%[46.1 µM]	5%	11%	-100*
O=c1c2ccccc2n2c(-c3ccc(F)cc3)nnc2n1Cc1ccccc1	4%	2%	-13%	6%	4%	-102*
CCOc1c(C)cc2[nH]c(CCC(=O)O)nc2c1C	-22%	3%	-4%[46.1 µM]	-14%	-2%	-119*
N#CC1=C2SCN(c3ccccc3)CN2C(=O)CC1c1c(Cl)cccc1Cl (stereo not given)	32µM*	8.9µM*	-12%[46.1 µM]	-30%	25µM*	34
CCC1CN(C(=O)NCc2ccc(C)cc2)c2ccccc2O1 (stereo not given)	?	.	.	16µM*[quencher]	?	.
Cc1nc(N=Nc2ccc(S(=O)(=O)O)cc2S(=O)(=O)O)c(COP(=O)(O)O)c(C=O)c1O	?	?	-2%[46.1 µM]	-10%	-21%	.
SMILES	Tau ThT inhib	KDM4E inh	NPSR antagonist	Tau fluor counter	Tau fibril FP	PNC assembly inh
COc1ccc(C(=O)/C(C#N)=N/Nc2ccccc2[N+](=O)[O-])cc1	?	-2%	-5%	-19%	4%	-18
COc1cccc(N2CCN(C(=O)Cn3cnc4onc(-c5ccc(F)cc5)c4c3=O)CC2)c1	-2%	.	.	?	1%	.
COc1ccc(Br)cc1CNC(=O)CCSCc1ccc(C)cc1	-15%	.	.	-23%	-13%	.
CCOc1ccc(-n2c(N)c(C(=O)NCc3cccnc3)sc2=S)cc1	-7%	-1%	-9%[46.1 µM]	-14%	?	-15
Cc1ccc(-c2noc(-c3cccnc3N(C)Cc3ccc(Cl)cc3)n2)cc1	17%	.	.	11%	2%	.
CCOc1ccc(C2C(C(N)=O)=C(C)Nc3nc(SCc4ccccc4F)nn32)cc1 (stereo not given)	19%	.	.	2%	-3%	.
Cc1cccc(NC(=O)c2c(NC(=O)C(F)(F)F)sc3c2CCCCC3)c1	16µM*	.	.	?	11%	.
CCCOc1cccc(OCCSc2nc(C)cc(=O)[nH]2)c1	?	-4%	-1%[46.1 µM]	-2%	1%	-86*
CC(C)CC1C(C#N)=C(N)Oc2n[nH]c(-c3cccs3)c21 (stereo not given)	?	?	-13%[46.1 µM]	?	-2%	10
Cc1cc(C)cc(-n2ccnc2SCC(=O)Nc2nnc(C)s2)c1	-1%	.	.	0%	11%	.
COc1ccc(NC(=O)Cn2nnc(-c3ccccc3NC(=O)C3CC3)n2)cc1	-12%	-1%	-11%[46.1 µM]	-20%	-9%	-104*
Cc1ccc(C)c(Cn2cc(CCC(=O)NC3CCCCC3)c3ccccc32)c1	4%	.	.	-6%	6%	.
O=C(Nc1ccc(NC(=O)C2CCCCC2)nc1)c1ccccn1	-15%	1%	-1%	-8%	-1%	.
COc1ccccc1NC(=O)c1ccc(NS(=O)(=O)c2ccc(F)c(F)c2F)cc1	10%	2%	-31%	8%	-12%	-121*
COc1cc(C)ccc1OCCOc1cc(C)ccc1Cl	?	7%	10µM*	-13%	5%	-11
CC(NC(=O)c1c2c(nc3ccccc13)C(=O)N(C1CCCCC1)C2)c1ccccc1 (stereo not given)	-14%	.	.	-8%	-5%	.
S=C(Nc1cccnc1)Nc1cccc2cnccc12	13µM*	14µM*	11%	-19%	?	.
Cc1ccc(-c2cc(C(F)(F)F)n3ncc(C(=O)N4CCN(C)CC4)c3n2)cc1	1%	5%	-8%[46.1 µM]	4%	7%	-100*
COc1ccc(-c2oc3ncn4nc(COc5cccc(C)c5C)nc4c3c2-c2ccc(OC)cc2)cc1	1%	.	.	9%	1%	.

Screening data: PubChem BioAssay, National Center for Advancing Translational Sciences (NCATS)
